Only a selection was taken, and hits are over-represented in it overall.
DT40 TDP1 CPT: DT40-hTDP1 cell growth loss with CPT | AID 686979 | chicken DT40 Tdp1-/-;hTDP1 cells + 20 nM CPT, ATP luminescence, 48 h | Potency, µM (doses to about 46.2 µM), for the others: top-dose activity change, negative = growth inhibition, actives largely listed as inhibitors | 12% of 420,000 active; further: potency means the concentration at half of the fitted maximal effect; nearly all actives have a fitted effect of over 55% in size
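Chicken DT40 Tdp1-/- cells complemented with human TDP1, 400 cells/well, exposed to compounds plus 20 nM camptothecin for at least 48 h at 37 C; viability read as ATP content by CellTiter-Glo luminescence.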
HT1080 IDH1KD tx: HT-1080 IDH1 knockdown cell toxicity (counter line) | HT-1080 IDH1 knockdown viability, ATP luminescence, 48 h | Potency, µM (top dose mostly 46.1 µM), inactives show at the top dose activity, negative = toxicity, actives largely listed as cytotoxic | 2% of 360,000 active | AID 686971;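 further: potency means the concentration at half of the fitted maximal effect; 0% = DMSO wells and -100% = cell-free medium wells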
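After a 2 h attachment period, IDH1KD HT-1080 cells took pin-transferred compound for 48 h at 37 °C; ATP-based luminescence after 10 min room-temperature reagent incubation reported viability.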
12-LOX inh: inhibitors of human 12S-lipoxygenase ALOX12; P18054; 1.1% of 580,000 active; purified 12hLO, xylenol orange hydroperoxide absorbance; Potency, µM (doses to about 108 µM), for the others: at the top dose activity change, negative = inhibition, hits mostly inhibitors; further: potency means the concentration at half of the fitted maximal effect
Target sequence (P18054 whole entry, looked up): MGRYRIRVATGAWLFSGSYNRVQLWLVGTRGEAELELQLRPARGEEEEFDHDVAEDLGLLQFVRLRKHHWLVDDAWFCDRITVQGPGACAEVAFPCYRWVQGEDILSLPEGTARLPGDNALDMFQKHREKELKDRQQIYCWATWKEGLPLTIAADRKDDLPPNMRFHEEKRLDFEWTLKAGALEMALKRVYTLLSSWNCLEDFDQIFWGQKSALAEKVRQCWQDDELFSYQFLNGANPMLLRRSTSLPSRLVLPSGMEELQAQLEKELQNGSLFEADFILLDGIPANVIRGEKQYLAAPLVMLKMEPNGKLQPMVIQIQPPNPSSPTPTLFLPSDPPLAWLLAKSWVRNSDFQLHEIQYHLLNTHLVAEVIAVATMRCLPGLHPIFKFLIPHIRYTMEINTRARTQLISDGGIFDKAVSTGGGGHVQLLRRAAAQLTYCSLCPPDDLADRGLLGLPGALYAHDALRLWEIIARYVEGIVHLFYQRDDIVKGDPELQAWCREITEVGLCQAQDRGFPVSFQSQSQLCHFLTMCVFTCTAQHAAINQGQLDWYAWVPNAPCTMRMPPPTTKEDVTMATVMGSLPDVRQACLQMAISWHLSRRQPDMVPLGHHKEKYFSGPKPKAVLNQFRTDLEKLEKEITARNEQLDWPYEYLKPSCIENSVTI
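Purified human 12hLO at 150 nM in 25 mM Hepes, 0.01% Triton X-100, pH 7.0, preincubated 15 min at room temperature with compound. Reaction started with 40 uM arachidonic acid, 30 min at room temperature. Hydroperoxide measured by Fe-xylenol orange, 573/405 nm absorbance ratio.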
HT1080-NT tox: kills 2HG-producing HT-1080-NT fibrosarcoma cells; HT-1080-NT fibrosarcoma viability, CellTiter-Glo ATP luminescence, 48 h; Potency, µM (top dose mostly 46.1 µM), without a hit: at the highest dose activity, negative = less viability, most hits filed as cytotoxic; 1.6% of 360,000 active; AID 686970;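 further: NT is the 2HG producing partner of a matched IDH1 knockdown line; potency means the concentration at half of the fitted maximal effect; 0% = DMSO-treated cells and -100% = media-only wells without cells; nearly all actives have a fitted effect of over 55% in size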
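Viability by CellTiter-Glo luminescence after 48 h compound exposure at 37C of HT-1080-NT cells (750/well, RPMI, 5% FBS). % activity scaled between DMSO wells and medium-only wells, then curve-fitted and categorized by curve class.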
IL-1B inflam inh: inhibitors of inflammasome signaling (IL-1 beta secretion); THP-1 LPS/ATP IL-1B secretion, AlphaLISA, 16 h; stronger effect = lower value; activity change, % at 57.5 µM; 4.7% of 360,000 active; in the data active means activity change below about -50%; inconclusive means mostly about -30% to -49%
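Secreted IL-1B measured by AlphaLISA bead assay after 16 h compound exposure of THP-1 cells; compounds (final up to 57.5 uM) added 1 h before LPS (250 ng/mL) and ATP (1.25 mM) stimulation; lower signal means less secretion.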
TDP1 cell noCPT: qHTS for Inhibitors of human tyrosyl-DNA phosphodiesterase 1 (TDP1): qHTS in cells in absence of CPT. Potency, µM (highest dose often 46.2 µM), for the others: at the highest dose activity change, negative = growth inhibition, actives largely listed as inhibitors. DT40 Tdp1-/- hTDP1 cells, no CPT, ATP luminescence, 48 h. 15% of 420,000 active; further: potency means the concentration at half of the fitted maximal effect; nearly all actives have a fitted effect of over 55% in size
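Stably hTDP1-transfected Tdp1-null chicken DT40 cells were treated with library compounds minus camptothecin and grown for at least 48 hr at 37 °C, after which cellular ATP was quantified by luminescence.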
The depositor's hits bear a star; ? = inconclusive; · = no result shown; [ ] = another dose, or the depositor's remark. Unless noted, the call rests on the fitted dose curve; in most records, active means well fitted curve in the direction sought with a large enough effect; inconclusive means small, poorly fitted or top-dose-only effect, or another doubt; inactive means no such curve, though single readings can be large; an effect the other way counts as inactive or inconclusive. Unless noted, on the % scale 0 is the no-effect control and ±100 the full control effect.

SMILES	DT40 TDP1 CPT	HT1080 IDH1KD tx	12-LOX inh	HT1080-NT tox	IL-1B inflam inh	TDP1 cell noCPT
C=CCOC(=O)C1=C(C)NC(SCC(N)=O)=C(C#N)C1c1ccc(C)cc1 (stereo unspecified)	-31%	-3%	477%	-3%	15	?
COc1ccc(OCC(O)CNC2CCCC2)cc1 (stereo unspecified)	-11%	-2%	-26%	-1%	-17	?
O=C(C1CCCN(S(=O)(=O)c2ccc(F)cc2)C1)N1CCCCCC1 (stereo unspecified)	12µM*	-6%	12%	5%	11	8.2µM*
Cc1ccc(C(=O)NCC(NC(=O)c2ccc(C)nc2)C2CC2)cn1 (stereo unspecified)	·	·	6%	·	·	·
CCOC(=O)c1cc(-c2ccccc2)n(CCCC(=O)Nc2cccc(C)c2C)c1C	16µM*	·	-12%	·	·	?
COc1cccc(C(c2nnnn2C(C)(C)C)N2CCN(C/C=C/c3ccccc3)CC2)c1OC (stereo unspecified)	?	-27%	-8%	?	-9	16µM*
COc1ccc2c(CNCc3cccs3)c(C(=O)O)n(Cc3ccccc3F)c2c1	?	·	-11%	·	·	-28%
CCOc1ccc(C2NC(=O)N(CC(=O)N3CCC(C)CC3)C3=C2C(=O)OC3)cc1 (stereo unspecified)	·	·	28%	·	·	·
CNCc1cc(Cl)cc(OC)c1OCc1ccccc1	·	·	8%	·	·	·
Cc1nc2ccc(C(=O)N3CCCC3CN3CCCC3)cc2nc1C (stereo unspecified)	·	·	-12%	·	·	·
CCCCCCCn1c(=O)c(C(=O)OC)c(N)c2ccccc21	3.3µM*	?	422%	?	-59*	3.3µM*
CCCn1c(=O)[nH]c(=O)c2c1nc(-c1cccc(C)c1)n2CCN1CCOCC1	·	·	-4%	·	·	·
C(#CCN1CCCCC1)COCCCOCc1ccccc1	·	·	-28%	·	·	·
CCn1ncc(-c2cc(C(=O)O)c3ccccc3n2)c1C	·	·	57%	·	·	·
C=CCNC(=S)N/N=C/c1ccc(-c2ccc(Cl)cc2Cl)o1	5.2µM*	?	?	?	3	5.8µM*
CCC(=O)N1Cc2ccccc2CC2(CCN(Cc3ccc(O)cc3)C2)C1 (stereo unspecified)	·	·	12%[6.33 µM]	·	·	·
CC(C)c1ccccc1NC(=O)Nc1ccc2c(c1)OCO2	16µM*	1%	-13%	-1%	6	-20%
CN(C)c1cccc(-c2cn(C)c(=O)n3cc(CN4CCNC(=O)C4)nc23)c1	·	·	28%[176 µM]	·	·	·
Cc1nc2cc(-c3ccccc3)nn2c(C)c1CCC(=O)NCc1ccc2c(c1)OCO2	·	·	-50%	·	·	·
Cc1cc(C)n(-c2nc3ccccc3nc2Nc2ccc(Cl)cc2)n1	·	·	-20%	·	·	·
CCN(CC)S(=O)(=O)c1cc(C(=O)OCc2nc3ccccc3nc2C)ccc1C	·	·	-9%	·	·	·
CN1CCCCCC(O)c2cc(C(=O)N3CCN(c4ccccn4)CC3)ccc21 (stereo unspecified)	·	·	24%	·	·	·
Cc1cccc(C(=O)NCCc2nc3ccccc3n2Cc2ccc(Cl)cc2)c1	21µM*	·	-24%	·	·	?
COCCn1c(=N)c(C(=O)NCCc2ccc(OC)cc2)cc2c(=O)n3cccc(C)c3nc21	23µM*	-1%	37%	-14%	-5	29µM*
O=C(Nc1cccc(CN2CCOC2=O)c1)N1CCCCCCC1	·	·	12%	·	·	·
SMILES	DT40 TDP1 CPT	HT1080 IDH1KD tx	12-LOX inh	HT1080-NT tox	IL-1B inflam inh	TDP1 cell noCPT
COc1ccc(C(CNC(=O)c2ccc(-c3ccccc3Cl)o2)N2CCCC2)cc1 (stereo unspecified)	5.2µM*	?	?	?	-11	4.1µM*
N#C/C(=C\c1ccc([N+](=O)[O-])o1)c1nc2ccccc2[nH]1	0.58µM*	5.8µM*	-9%	5.8µM*	-101*	0.82µM*
Cc1ccc(C)c(N2CCN(c3ncnc4c3cnn4-c3ccccc3)CC2)c1	?	1%	11%	0%	19	?
O=[N+]([O-])c1cccc(/C=N/OCc2c(F)cccc2Cl)c1	·	·	1%	·	·	·
COc1ccc(-c2noc(CN(C(=O)C(C)Oc3ccc(C)cc3)C(C)C)n2)cc1 (stereo unspecified)	16µM*	·	-2%	·	·	15µM*
CC(C)(C)c1csc(NC(=O)CSc2nc3ccccc3c(=O)[nH]2)n1	18µM*	-26%	-3%	-15%	17	23µM*
CC(C)N(C(C)C)S(=O)(=O)c1ccc(NN)nc1	?	?	5%	?	94	?
CNCc1nc(-c2ccc[nH]2)c2cc(Cl)ccc2n1	11µM*	·	·	·	·	14µM*
O=C1CCN(C(=O)CC2CCCCC2)CCCC(c2nc(-c3cccnc3)no2)CCN1 (stereo unspecified)	·	·	1%	·	·	·
O=C(Nc1cn[nH]c1)C1CCN(c2ccc(C(F)(F)F)cn2)CC1	·	·	-3%	·	·	·
Cc1ccc(S(=O)(=O)CCC(=O)N(CCCN2CCOCC2)c2nc3ccccc3s2)cc1	2.3µM*	-11%	-17%	-5%	-72*	2.9µM*
Cc1ccc(NC(=O)c2ccc(NC(=O)N3CCSc4ncccc43)cc2)cc1Cl	16µM*	·	?	·	·	12µM*
O=C(NC(=S)Nc1cccc(NC(=O)c2ccccc2)c1)c1cccc([N+](=O)[O-])c1	?	13%	28µM*	6%	-6	-22%
CN(C)Cc1csc(NC(=O)Nc2ccccc2Oc2ccccc2)n1	?	?	?	16µM*	-104*	?
COc1cccc(CNC(=O)c2[nH]c3cc(C)ccc3c2Sc2ccccc2)c1	?	·	-24%	·	·	15µM*
COC(=O)c1cc(OC)c(OC)cc1NC(=O)c1cccc(OC)c1OC	?	-1%	17%	2%	55	5.8µM*
Cc1cc(=O)n2c3ccccc3nc2n1CC(=O)c1ccc(Br)cc1	·	·	-2%	·	·	·
O=C1CC(c2cc(Br)ccc2F)c2cc3c(cc2N1)CCC3 (stereo unspecified)	2.9µM*	1.3µM*	5%	1.8µM*	55	2.6µM*
CCOc1ccc(CN(C)C(C)C(=O)Nc2ccc([N+](=O)[O-])cc2Cl)cc1OC (stereo unspecified)	16µM*	-25%	-11%	-18%	24	?
O=C(CCc1cccnc1)NCC1CC1	·	·	-23%	·	·	·
COc1cc2c(cc1OC)CN(C(=O)c1ccc(N3CCCC3)c([N+](=O)[O-])c1)CC2	21µM*	1%	?	-1%	-56*	23µM*

Bioassay records: PubChem, National Center for Advancing Translational Sciences (NCATS)
